Measurements as given in PubChem BioAssay (Tox21).
Inconclusive results are not listed. Unmarked numbers belong to inactive results. The call rests on the fitted dose curve.

Assay: qHTS assay for small molecule agonists of the antioxidant response element (ARE) signaling pathway - cell viability counter screen (AID 743203); further: nearly all actives have a fitted effect of over 55% in size
Conditions: ARE-bla HepG2 viability, CellTiter-Glo luminescence, 16 h; series mostly up to 73.3 µM; viability change, negative = cytotoxic: at the top concentration
Description: National Center for Advancing Translational Sciences [NCATS]
NIH Chemical Genomics Center [NCGC]
U.S. Environmental Protection Agency [EPA]
National Institutes of Environmental Health Sciences [NIEHS]
National Toxicology Program [NTP]
U.S. Food and Drug Administration [FDA]
Oxidative stress has been implicated in the pathogenesis of a variety of diseases ranging from cancer to neurodegeneration. The antioxidant response element (ARE) signaling pathway plays an important role in the amelioration of oxidative stress. The CellSensor ARE-bla HepG2 cell line (Invitrogen) can be used for analyzing the Nrf2/antioxidant response signaling pathway. Nrf2 (NF-E2-related factor 2) and Nrf1 are transcription factors that bind to AREs and activate these genes. The CellSensor ARE-bla Hep G2 cell line contains a beta-lactamase reporter gene under control of the Antioxidant Response Element (ARE) stably integrated into HepG2 cells. The activation of the report gene under culture conditions can be detected by fluorescence intensity. This cell line has been used to screen the Tox21 10K compound library to identify agonists that induce oxidative stress. The cytotoxicity of the Tox21 compound library against the ARE-bla cell line was tested in parallel by measuring the cell viability using CellTiter-Glo assay (Promega, Madison, WI) in the same wells.
Tox21 Assay Protocol Summary:
ARE-bla HepG2 cells were dispensed at 2,000 cells/5 ul/well in 1536-well white wall/solid bottom plates using a Multidrop Combi (ThermoFisher Scientific, Waltham, MA) dispenser. After the assay plates were incubated at 37C/5% CO2 for 5 hrs, 23 nL of compounds dissolved in DMSO, positive controls or DMSO only was transferred to the assay plate by a pintool work station (Kalypsys, San Diego, CA). The plates were incubated at 37C/5% CO2 for 16 hrs, followed by addition of 4 ul/well of CellTiter-Glo reagent into the assay plates using a Flying Reagent Dispenser (Aurora Discovery, San Diego, CA). After 30 min incubation at room temperature, the luminescence intensity in the assay plates was measured using a ViewLux (PerkinElmer, Shelton, CT) plate reader.
On the % scale 0 is the no-effect control and ±100 the full control effect.

SMILES | viability change, negative = cytotoxic
C[C@H](CCC(=O)O)[C@H]1CC[C@H]2[C@@H]3[C@H](O)C[C@@H]4C[C@H](O)CC[C@]4(C)[C@H]3C[C@H](O)[C@]12C | -0.536%
Cc1ccccc1N1CCN(CCc2nnc3n2CCCC3)CC1 | -1.25%
CCCCOC(=O)[C@@H](C)Oc1ccc(Oc2ccc(C(F)(F)F)cn2)cc1 | 0.982% [at 94.8 µM]
Cc1oc(=O)oc1CN1CCN(c2cc3c(cc2F)c(=O)c(C(=O)O)c2n3C(C)S2)CC1 (stereo not given) | 24.9%
C=CCOCC(CO)(COCC=C)COCC=C | 8.96%
c1ccc(CNc2ncnc3nc[nH]c23)cc1 | -14.3%
CO[Si](CCCS)(OC)OC | -1.37%
CNC(=O)C(c1ccccc1)c1ccccc1 | -3.04%
CCOC(=O)CCc1ccccc1 | 7.24%
CCCCCC1CCCC(=O)O1 (stereo not given) | 6.43%
CCC(O)C(C)(C)C (stereo not given) | 5.93% [at 94.8 µM]
OC(CCN1CCCCC1)(c1ccccc1)c1ccccc1 | 2.54%
CCC(=O)OCCC(C)CCC=C(C)C (stereo not given) | -14.4%
O=C(O)C(=O)Nc1cccc(-c2nn[nH]n2)c1 | 8.33%
OC[C@@H](O)[C@H](O)[C@@H](O)[C@@H](O)CO | -3.89%
COC(OC)C(C)c1ccccc1 (stereo not given) | -25.5%
CC1CCC(C(C)(C)S)C(=O)C1 (stereo not given) | -4.42%
CCOC(=O)CC#N | 0.104%
O=C1CC[C@H](C(=O)N2CCCCC2)N1 | -15.9%
Oc1ccccc1Cc1ccccc1O | -0.0597%

SMILES | viability change, negative = cytotoxic
COc1cc2c(Nc3ccc(Br)cc3F)ncnc2cc1OCC1CCN(C)CC1 | -3.63%
CCCCC/C=C/CC(=O)OC | 9.92%
Nc1ccc(S(=O)(=O)Nc2ccccn2)cc1 | 0.224%
CCN1CN(CC)CN(CC)C1 | -7.85%
C1=CCC(c2ccccc2)CC1 (stereo not given) | 0.789%
O=S(=O)(O)CCO | 2.47% [at 94.8 µM]
Cc1ccc(C(=O)C(=O)O)cc1C | 5.77%
CCC(C)(CCC(C)C)C(=O)[O-].CCC(C)(CCC(C)C)C(=O)[O-].[Zn+2] (stereo not given) | 3.81%
O=c1[nH]c(=O)c2ccccc2o1 | -1.93%
O=S(=O)(O)c1cc(O)ccc1O | 19.8%
CC(=O)OC(C(=O)c1ccccc1)c1ccccc1 (stereo not given) | -0.252% [at 94.8 µM]
CC(=O)OCC(=O)[C@@]1(O)[C@H](OC(C)=O)C[C@H]2[C@@H]3CCC4=CC(=O)C=C[C@]4(C)[C@@]3(F)[C@@H](O)C[C@@]21C | -0.305%
CC1=CC[C@H](CC=O)C1(C)C | 10.8%
CCCCCCCCCCCCC | -6.29%
NS(=O)(=O)c1ccc(Cl)c(S(N)(=O)=O)c1 | -2.05%
O=CO | -3% [at 8.36 µM]
CC(C)CCC(=O)CCC(C)C | -3.52%
O=C1OC(=O)c2cc(Oc3ccc4c(c3)C(=O)OC4=O)ccc21 | 3.13%
CCCO | -7.66%
NC(Cc1c[nH]c2ccccc12)C(=O)O (stereo not given) | 6.13%
